Where “and” joins values, the source holds several entries; their conditions need not be identical. Equal values may be shown once. Records with an inconclusive call do not appear. Values without a mark were called inactive. Calls of active or inactive are those of the source. The call rests on the fitted dose curve; in most records, active means well fitted curve in the direction sought with a large enough effect; inconclusive means small, poorly fitted or top-dose-only effect, or another doubt; inactive means no such curve, though single readings can be large; an effect the other way counts as inactive or inconclusive.
Columns and labels:
[1] = Viability qHTS for spleen associated tyrosine kinase inhibitor (SYKi) naive MV4-11 cells (AID 1963823); further: nearly all actives have a fitted effect of over 40% in size
How it was run: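 Viability of MV4-11 AML cells lacking prior SYK inhibitor exposure is scored by CellTiter-Glo luminescence following 72 hr compound incubation at 37 C, 5% CO2, seeded at 500 cells per well.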

[2] = Viability qHTS for spleen associated tyrosine kinase inhibitor (SYKi) drug resistant MV4-11 cells (AID 1963824); further: nearly all actives have a fitted effect of over 35% in size
How it was run: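 SYK-inhibitor-resistant MV4-11 AML cells were seeded at 500 per well onto compound and cultured 72 hours (37 °C, 5% CO2). CellTiter-Glo was then added, and after 10 min at room temperature, luminescence gave viability.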

[3] = Cellular viability qHTS for adrenocortical cancer (ACC) cell line SW-13 (AID 1963989); details: SW-13 ACC cells viability, CellTiter-Glo, 48 h; activity (max response): stronger effect = lower value; further: nearly all actives have a fitted effect of over 65% in size;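 on activity (max response): cells grown in serum-free medium with ITS supplement; on the % scale 0 is the no-effect control and ±100 the full control effect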
How it was run: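 Here, serum-free SW-13 cultures were dosed up to 46 uM. Following 48 h, ATP-dependent luminescence (CellTiter-Glo) reported viable cells, and logistic modeling produced IC50 values.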

[4] = Cellular viability qHTS for adrenocortical cancer (ACC) cell line NCI-H295R (AID 1963990); further: nearly all actives have a fitted effect of over 60% in size;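 on activity change, negative = viability loss: 0% = DMSO only wells and -100% = full killing with cytotoxic reference compound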
How it was run: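 Viability of NCI-H295R after 48 h of treatment (final up to 46 uM) measured through cellular ATP luminescence.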
Potency means the concentration at half of the fitted maximal effect.

Row | SMILES | Potency [1] | Potency [2] | activity (max response) [3] | Potency [4] | Potency [3] | viability (% of control) [1] | viability, % of control [2] | activity change, negative = viability loss [4]
1 | CN1CC(=O)N2[C@H](c3ccc4c(c3)OCO4)c3[nH]c4ccccc4c3C[C@@H]2C1=O | inactive | inactive | 17.1% and 13.1% | inactive |  |  |  | 
2 | Cc1cc(OCCCc2c3n(c4c(-c5c(C)nn(C)c5C)c(Cl)ccc24)[C@H](C)CN(c2cn(C)c4ccc(C(=O)O)cc24)C3=O)cc(C)c1Cl | 742 nM (active) | 662 nM (active) |  | 2 µM (active) | 2 µM (active) |  |  | 
3 | COc1ccc(/C=C\c2cc(OC)c(OC)c(OC)c2)cc1O | 5.3 nM (active) | 4.7 nM (active) |  | 0.0089 µM (active) | 0.01 µM (active) |  |  | 
4 | CN1[C@@H]2CC[C@H]1CC(NC(=O)n1c(=O)[nH]c3ccccc31)C2 (some centres not stated) | inactive | inactive | 2.49% | inactive |  |  |  | 
5 | CCC(CC)CC1(C(=O)Nc2ccccc2SC(=O)C(C)C)CCCCC1 | inactive | inactive | 9.72% | inactive |  |  |  | 
6 | CC(=O)[C@]1(O)Cc2c(O)c3c(c(O)c2[C@@H](O[C@H]2C[C@H](N)[C@H](O)[C@H](C)O2)C1)C(=O)c1ccccc1C3=O | 75 nM (active) | 119 nM (active) and 83.3 nM (active) |  | 1.84 µM (active) and 2.24 µM (active) | 46.1 nM (active) and 2 µM (active) |  |  | 
7 | CC(=O)CC(c1ccc([N+](=O)[O-])cc1)c1c(O)c2ccccc2oc1=O (configuration not stated) | inactive | inactive | -8% | inactive |  |  |  | 
8 | Nc1ccc(/C=C/c2ccc(N)cc2S(=O)(=O)O)c(S(=O)(=O)O)c1 |  |  | 11.4% |  |  | 106% [at 0.588 µM] | 94.1% [at 0.588 µM] | -9.73% [at 0.587 µM]

Source: PubChem BioAssay (NCATS)
